Compound activity deposited in PubChem BioAssay by Bradner/Qi Labs at DFCI.
CBX7 inh: CBX7 inhibition, primary AlphaScreen. AlphaScreen His6-CBX7 / biotin-H3K27me3 peptide binding; hits give low values. hit rate 1.1% among 66,000. normalised signal (fraction of DMSO) (concentration not given with the values). AID 1224903; in the data active = normalised signal below about 0.5
Target sequence (O95931 whole entry, looked up): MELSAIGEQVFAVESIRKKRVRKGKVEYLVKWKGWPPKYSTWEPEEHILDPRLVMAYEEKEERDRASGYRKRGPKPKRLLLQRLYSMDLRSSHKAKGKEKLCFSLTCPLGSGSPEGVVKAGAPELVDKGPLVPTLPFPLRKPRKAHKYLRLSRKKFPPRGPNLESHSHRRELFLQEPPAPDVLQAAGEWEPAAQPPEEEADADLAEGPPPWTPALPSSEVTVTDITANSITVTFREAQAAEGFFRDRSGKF
An asterisk follows results filed as active; ! = not confirmed by another sample. Many of the other results were omitted from the sample, so hits are more common in it than they were.

SMILES	CBX7 inh
Cc1ccc(Cn2nc(C)c(NC(=O)c3cc(C)on3)c2C)cc1	1
COc1ccc(CN2C(=O)c3cccnc3C2Nc2ccc(OC)cc2)cc1 (stereo unspecified)	0.017*
Cc1c(Cl)cccc1Nc1nc(-c2cccs2)cs1	0.84
COc1cccc(C2CC(c3cccc(F)c3)n3ncnc3N2)c1 (stereo unspecified)	0.99
CC(C)c1ccc(C2c3c(-c4ccccc4)n[nH]c3C(=O)N2c2ccccc2)cc1 (stereo unspecified)	0.84
Cc1cc(C)c(Cc2c(C)nc3c(C(=O)O)cnn3c2C)c(C)c1	1
Cc1ccc(-c2nc3cnccn3c2Nc2c(C)cccc2C)cc1	1
COc1cccc(-c2nn(C)c3sc(C(=O)Nc4ccccn4)cc23)c1	0.86
COC(CNC(=O)c1ccc2c(c1)N(Cc1cccc(F)c1)C(=O)c1ccccc1S2)OC	1.1
COc1ccc(-n2c(-c3ccc(C)cc3)cc3c2CC(C)(C)CC3=O)cc1	0.95
O=C(NC1CCCCC1)C1c2ccccc2C(=O)N1Cc1ccccc1Cl (stereo unspecified)	1
CCCCOc1ccc(-c2nc3ccccc3c(C(=O)O)c2C)cc1	1
CNCC(=O)Nc1c2c(nc3c1CCC3)CCCC2	0.49*
CCn1c(C(=O)Nc2ccc(OC)cc2)cc2sc(Cl)cc21	0.92
NC(=O)C1CCN(C(=O)CCn2c(=O)[nH]c3ccccc3c2=O)CC1	1.1
O=S(=O)(c1ccc(Cl)cc1)c1nc(-c2ccccc2F)oc1N1CCCCC1	0.6
Cc1ccc2c(c1)Oc1cc([N+](=O)[O-])cc(Oc3ccc(Cl)cc3)c1C(=O)N2	0.2*
O=C(CC(Sc1cccc2cccnc12)c1ccc(F)cc1)c1cccs1 (stereo unspecified)	0.0063*
N#Cc1nc(COc2ccc(Br)cc2)oc1N1CCCCCC1	0.42*
Cc1ccc(NC(=O)c2cnn(-c3ccccc3)c2C2CCNCC2)cc1F	1.1
Fc1ccc(-c2[nH]c(-c3c[nH]c4ccc(Br)cc34)nc2-c2ccccc2)cc1	0.46*
Cc1cc(C)c2nc(N3CCC(C(=O)NC4CCCCC4)CC3)sc2c1	1.1
COc1ccc(CCNC(=O)Cc2ccc(-n3c(=O)[nH]c4ccsc4c3=O)cc2)cc1OC	1.1
O=C(NCCCn1ccnc1)c1cc(-c2ccc(O)cc2)on1	0.97
O=C(Nc1ccc(S(=O)(=O)Nc2nccs2)cc1)c1ccccc1Br	1
SMILES	CBX7 inh
COc1ccc(CCNc2oc(COc3ccc(Cl)cc3)nc2C#N)cc1	0.93
CCc1cccc(NC(=O)CCc2c(C)nc3ncnn3c2C)c1	1
CC(=O)Nc1ccc(Oc2cc([N+](=O)[O-])cc3c2C(=O)Nc2ccccc2O3)cc1	0.66
COc1ccccc1CNc1ccc2c(c1)ncn2-c1ccccc1OC	0.59
COc1ccc(OC)c2[nH]c(=O)c(CCNC(=O)c3cc(C)cc(C)c3)cc12	0.99
CCc1ccccc1Nc1cc(C(=O)NCc2ccc(F)cc2)c2ccccc2n1	1.3
CCOc1ccc(Nc2nc(-c3ccc(OC)c(F)c3)cs2)cc1	1
Oc1cccc2ccc(Oc3cccc4cccnc34)nc12	1
COc1ccc(CN2CC(C(=O)NC3CCCC3)CC2=O)cc1 (stereo unspecified)	1
O=C1c2[nH]nc(-c3ccccc3)c2C(c2ccccc2)N1c1ccccc1 (stereo unspecified)	1
O=C(NCCCN1CCOCC1)c1cc(-c2ccco2)on1	0.95
CCOc1ccc(Nc2nc(-c3sc(NC(=O)CC)nc3C)cs2)cc1	0.43*
CCOC(=O)c1cnc2c(C)cc(Cl)cc2c1Nc1ccc(N(C)C)cc1	0.83
Cc1ccccc1NC(=O)C1CCCN(S(=O)(=O)c2c(C)nn(C)c2C)C1 (stereo unspecified)	1.1
Cc1ccc(Cn2cc(C(=O)c3ccccc3)c(=O)c3cc(C)ccc32)cc1	0.44*
COc1ccc(-c2cc(-c3c(O)c(OC)c4occc4c3OC)[nH]n2)cc1OC	0.45*
Cc1ccc(NC(=O)c2c(C)nc(Nc3nc4ccccc4o3)nc2C)cc1	1.1
N#Cc1nc(-c2ccc(F)cc2)oc1N1CCCCCC1	0.79
CCN(CC)S(=O)(=O)c1ccc2c(c1)N(CC(=O)NCCN(C)C)C(=O)CS2	1
Cc1cc(C)n(-c2nc3ccccc3nc2Nc2ccc(N(C)C)cc2)n1	0.22*
Cc1n[nH]c(C)c1CCCCOc1ccc(C(C)(C)C)cc1	0.82
Cc1ccc(-c2nnc(Nc3ccc(S(=O)(=O)Nc4nccs4)cc3)c3ccccc23)cc1	0.36*
CCC1Oc2ccc(C)cc2N(CC(=O)N2CCN(c3ccccc3F)CC2)C1=O (stereo unspecified)	0.92
COc1cc(OC)cc(-c2nc(-c3ccccc3)c(-c3ccc(F)cc3)[nH]2)c1	0.88
COc1cc(OC)cc(-c2nnc(NC(=O)c3ccc(S(=O)(=O)N4CCCC4)cc3)o2)c1	0.86
SMILES	CBX7 inh
Cc1oc(-c2ccc(Cl)cc2)nc1CN1CCC(C(=O)NCCCN2CCN(C)CC2)CC1	1.2
CCCCN(CCCC)S(=O)(=O)c1ccc(C(=O)Nc2nnc(-c3cccs3)o2)cc1	0.81
COc1cc(NC(=O)Cc2ccc(OC)c(OC)c2)c2ncccc2c1	1
O=C(NC1CC1)C1CCC(=O)N1CCc1ccccc1 (stereo unspecified)	0.99
CCCN1Cc2cccc(C(=O)Nc3ccccc3C#N)c2C1=O	1
COC(=O)c1c[nH]n2c(NC3CCCCCC3)c(-c3ccc(C)cc3)nc12	0.43*
O=C(NCc1ccccn1)c1ccc2c(=O)n(CCc3ccccc3)c(=O)[nH]c2c1	0.9
CC(C)CCNC(=O)C1CCN(c2nc3ccccc3[nH]2)CC1	0.85
CCCCN(CCCC)S(=O)(=O)c1ccc(C(=O)Nc2nnc(COC)o2)cc1	0.16*
COc1cc(C(=O)NCc2nnc(SCC(=O)Nc3cc(C)on3)o2)cc(OC)c1OC	0.051*
COc1ccc(NC2c3ccccc3C(=O)N2c2ccc(Cl)cc2)cc1 (stereo unspecified)	0.42*
COc1ccc(C2CC(=O)c3cnc(NCCCOC(C)C)nc3C2)cc1 (stereo unspecified)	1.1
COc1cc(OC)c(N(C)C(=O)Cn2ncc3c2-c2ccccc2OC3)cc1Cl	0.95
CCn1cc(C(=O)Nc2cc(Cl)ccc2OC)c2cc(OC)c(OC)cc2c1=O	0.95
Cc1ccc(Nc2nc(-c3ccc(C)c(C)c3)cs2)cc1	0.45*
NS(=O)(=O)c1ccc(Nc2nnc(-c3ccc(O)cc3)c3ccccc23)cc1	0.85
Oc1ccc(Nc2nc(-c3ccccc3Cl)nc3ccccc23)cc1	0.8
CC(C)Cn1c(C(C)NC(=O)c2ccccc2)nc2ccccc21 (stereo unspecified)	1
Cc1cc2c(cc1C)NC(CC(=O)Nc1ccc(N(C)C)cc1)C(=O)N2 (stereo unspecified)	0.99
Cc1c(NC(=O)c2ccccc2Cl)cccc1-c1nc2ncccc2o1	0.83
CCCCNC(=O)CCN1C(=O)COc2ccccc21	0.99
Cc1ccc2c(c1)c(=O)c(C(=O)c1ccccc1)cn2Cc1ccc(F)cc1	0.71
CCc1nnc(NC(=O)c2ccc(S(=O)(=O)N(CC)CC)cc2)o1	0.1*
O=C(CCn1nc(-c2ccccc2)ccc1=O)NC1CCCCC1	1.2
CCCCOc1ccc(S(=O)(=O)Nc2ccc(-c3cn4ccccc4n3)cc2)cc1	0.82
